Inconclusive results are not listed. Entries that show only a call come without a potency. Unmarked numbers belong to inactive results. Active and inactive are the calls of the source. The call rests on the fitted dose curve.

The nature of this test: cAMP Responsive Elements (CRE) small molecule agonists, cell-based qHTS assay (AID 1963590). Particulars: CRE-bla HEK293T, beta-lactamase FRET ratio, 3 h; series mostly up to 92.4 µM. An excerpt: U.S. Tox21 Program National Center for Advancing Translational Sciences [NCATS] Division of Preclinical Innovation [DPI] U.S. Environmental Protection Agency [EPA] National Institutes of Environmental Health Sciences [NIEHS] National Toxicology Program [NTP] U.S. Food and Drug Administration [FDA] Tox21 Assay Overview: CREB (cyclic-AMP Responsive Element Binding Protein) is a cellular transcription factor. It binds to certain DNA sequences called cAMP Responsive Elements (CRE) and regulates the transcription of the genes. […] This cell line can be used to find agonists/antagonists of the cyclic AMP signaling pathway. The activation of the report gene under culture conditions can be detected by fluorescence intensity. This cell line has been used to screen the Tox21 10K compound library to identify agonists that induce oxidative stress.
Tox21 Assay Protocol Summary: CRE-bla Hek 293T cells were suspended in assay medium (DMEM containing 10% dialyzed FBS, 0.1 mM NEAA, 1 mM sodium pyruvate and 25 mM HEPES) and dispensed at 2,000 cells/5 uL /well into 1536-well black wall/clear bottom plates using a Multidrop Combi (ThermoFisher Scientific, Waltham, MA) dispenser. After the assay plates were incubated at 37 C/5% CO2 for 18 hrs, 23 nL of compounds dissolved in DMSO, positive controls or DMSO only was transferred to the assay plate by a pintool workstation (Kalypsys, San Diego, CA). After the plates were incubated at 37 C/5% CO2 for 3 hrs, 1 uL of LiveBLAzer B/G FRET substrate (Invitrogen, Carlsbad, CA) was added to each well using Bioraptr Flying Reagent Dispenser (FRD, Aurora Discovery, San Diego, CA). The plates were incubated at room temperature for 2 h.
Background: In qHTS, concentration-response curves come from the screen itself.
Regarding `C[Si](C)=O`, the activation is 0.463% [at 8.39 µM].
With `O=C(O)c1cc(=O)c2ccccc2o1`, the Potency entry is “inactive”.
Still for that read-out and setting: next, `Cl/C(=C\n1cncn1)c1ccc(Cl)cc1Cl`: “inactive”.
On the same count and under the same terms, the entry for `C1=CCC2CC=CC2C1` (stereo not given) is “inactive”.
The same measure, in the same setting: next, `Cc1ccc(C(=O)C(=O)O)cc1C`: “inactive”; `NC(=O)Nc1ccc(Cl)cc1`: “inactive”; `O`: “inactive”.
In the case of `CC(C)N=C=NC(C)C`, the Potency entry was “inactive”.
Still for that read-out and setting: next, `CN1N=C(C(N)=O)CCC1=O`: “inactive”; `CC(C)(C)NC(=O)[C@@H]1CN(Cc2cccnc2)CCN1C[C@@H](O)C[C@@H](Cc1ccccc1)C(=O)N[C@H]1c2ccccc2C[C@H]1O`: “inactive”; `Cc1ccc(N(C)C)cc1`: “inactive”.
Same read-out and setting: the entry for `Cc1ncc(CSSCc2cnc(C)c(O)c2CO)c(CO)c1O` is “inactive”; for `CS(=O)(=O)c1ccc(Cl)cc1` it is “inactive”.
Take `C=CCCCCCCCCCCCCCCCC`: the activation is 0.435% [at 8.39 µM].
Consider `COc1cc(CCC(C)=O)ccc1O`, for which the Potency entry was “inactive”.
Same read-out and setting: the entry for `CC(C)=C1CC[C@@H](C)CC1=O` is “inactive”.
Same read-out and setting: the entry for `O=c1[nH]cnc2c1ncn2[C@@H]1O[C@H](CO)[C@@H](O)[C@H]1O` is “inactive”.
Same read-out and setting: next, `FC(F)(F)c1cccc(Cl)c1`: “inactive”; `Cc1ccc(C)cc1`: “inactive”; `NC(=O)CCCCC(N)=O`: “inactive”.
Take `CC(C)(C)C(=O)C1C(=O)c2ccccc2C1=O`: the Potency entry was “inactive”.
For `CO[Si](C)(C)OC`, the Potency result was “inactive”.
On the same count and under the same terms, the entry for `O=C(CCN1CCN(CCO)CC1)N1c2ccccc2Sc2ccc(C(F)(F)F)cc21` is “inactive”; for `C(=C\c1ccccc1)/c1ccccc1` it is “inactive”; for `CC(=O)SC[C@@H](C)C(=O)N1CCC[C@H]1C(=O)N[C@@H](Cc1ccccc1)C(=O)O` it is “inactive”.
The same measure, in the same setting: next, `O=C(O)/C=C/c1cnc[nH]1`: “inactive”; `CC1CNCC(C)O1` (stereo not given): “inactive”; `c1ccc2nccnc2c1`: “inactive”.
`CCC(C(=O)NC(N)=O)c1ccccc1` (stereo not given): the Potency result was “inactive”.
The same measure, in the same setting: the entry for `NCc1ccc(S(N)(=O)=O)cc1` is “inactive”; for `OCCN1CCNCC1` it is “inactive”.
The same measure, in the same setting: next, `Fc1ccccc1-c1ccccc1`: “inactive”; `O=C(O)c1cccc(Cl)c1Cl`: “inactive”.
For the molecule `NC(=O)c1cccc([N+](=O)[O-])c1`, the Potency result is “inactive”.
Still for that read-out and setting: the entry for `COC(=O)Nc1ccc(Cl)c(Cl)c1` is “inactive”.
Still for that read-out and setting: the entry for `CC/C=C\CCOC(=O)CC` is “inactive”; for `Cc1ccc2ccccc2c1[N+](=O)[O-]` it is “inactive”.
On to `C[C@@H]1NC(=O)[C@@H](N)CNC(=O)[C@H](C2CCNC(N)=N2)NC(=O)/C(=C/NC(N)=O)NC(=O)[C@H](CNC(=O)C[C@@H](N)CCCN)NC1=O` (stereo not given in full), for which the activation was -0.384% [at 0.349 µM].
As for `CCCCOCCOCCOC(=O)CCCCC(=O)OCCOCCOCCCC`, the Potency result is “inactive”.
On the same count and under the same terms, next, `O=S(=O)(O)c1ccccc1O`: “inactive”.

(Values after PubChem BioAssay (Tox21).)
